The nature of assay [1]: resazurin metabolic signal in HepG2 cells – cell-based, resazurin fluorescence, 24 h, PK04 Diversity Set, profiling panel (AID 1172). To be noted: HepG2 viability, higher = more signal. For orientation: The colour change of resazurin is a common sign of viable cells or microbes.
Assay [2] in a line: budding yeast growth changes without added modifier – OD600, strain BY4716, 24 h, basal condition, primary screen (AID 1173). To be noted: S. cerevisiae BY4716 growth, OD600, 24 h; higher = more signal, called active from +8 up or from −8 down.
A short description of assay [3]: viability profiling in MM1S myeloma cells – cell-based, resazurin fluorescence, basal, 24 h, PK04 Diversity Set, profiling panel (AID 1174).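 Further: MM1S multiple myeloma cell line.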 To be noted: higher = more signal, called active from +8 up or from −8 down.
The target in assay [4] is Dihydroorotate dehydrogenase (quinone), mitochondrial (Plasmodium falciparum (isolate 3D7)) (UniProt Q08210). Put plainly: inhibition of P. falciparum DHODH – biochemical, C-terminal His tag, absorbance 600 nm, primary screen (AID 1175).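 Further: recombinant parasite enzyme with a five histidine tag at its C terminus.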 The settings on record: PfDHODH enzyme, DCIP absorbance 600 nm; higher = more signal, called active from +8 up or from −8 down.
Assay [5] in a line: inhibition of PAO1 biofilm formation – strain PAO1, LB-PBS medium, absorbance 600 nm, primary screen (AID 1176). To be noted: P. aeruginosa PAO1 growth/biofilm, A600, 12 h; higher = more signal.
The nature of assay [6]: growth modulation of vineyard yeast isolate – strain RM11-1a, OD600, basal, 24 h, primary screen (AID 1177).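 Further: cultures grown under basal conditions with no added stressor.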 To be noted: S. cerevisiae RM11-1a growth, OD600, 24 h; higher = more signal, called active from +8 up or from −8 down.
Assay [7] can be described thus: growth of efflux-deficient E. coli DRC39 – strain DRC39, OD650, 24 h, E. coli filamentation inducers, primary screen (AID 1178).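 Further: growth measured as culture turbidity by optical density at 650 nm.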 The settings on record: E. coli DRC39 acrAB, higher = more signal, called active from +8 up or from −8 down.
Assay [8] in a line: growth of efflux-deficient E. coli DRC39 – strain DRC39, OD650, 48 h, E. coli filamentation inducers, primary screen (AID 1179).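 Further: screen aims at cell division blockers that make cells filament.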 The settings on record: E. coli DRC39 delta-acrAB growth, higher = more signal, called active from +8 up or from −8 down.
The nature of assay [9]: viability profiling in RPMI8226 myeloma cells – cell-based, resazurin fluorescence, basal, 24 h, PK04 Diversity Set, profiling panel (AID 1180).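 Further: RPMI8826 multiple myeloma cell line at 5000 cells per well.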 To be noted: higher = more signal.
For assay [10], the target named is E3 ubiquitin-protein ligase XIAP (Homo sapiens) (UniProt P98170). Put plainly: small molecules binding XIAP protein – biophysical, small-molecule microarray, fluorescence 635 nm, primary screen (AID 1181).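 Further: score merges 667 nm emission and signal to noise over triplicate slides.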 The settings on record: higher = more signal.
The subject of assay [11] is XIP peptide (Xip251-270) binding. Put plainly: XIP fragment 251-270 binding compounds – biochemical, small-molecule microarray, fluorescence 635/667 nm, 0.1 µg/mL protein, primary screen (AID 1182). To be noted: fluorescent protein binding, 635 nm, higher = more signal, called active from +8 up or from −8 down.
The subject of another assay is XIP peptide (Xip251-270). Put plainly: compounds binding XIP fragment 251-270 – biochemical, small-molecule microarray, fluorescence 635/667 nm, 0.5 µg/mL protein, primary screen (AID 1183). The settings on record: fluorescence 635 nm, higher = more signal.
Assay [12] in a line: blood-stage malaria parasite viability loss – strain 3D7, DAPI fluorescence, 100 nL, primary screen (AID 1184).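 Further: parasites grown inside human red blood cells in medium with human serum.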 The settings on record: P. falciparum 3D7 growth, 3 d, higher = more signal.
The target of assay [13] is Homeobox protein Hox-A13 (Mus musculus) (UniProt Q62424). Put plainly: disruptors of Hoxa13 oligonucleotide interaction – biochemical, fluorescence polarization, labeled oligonucleotide, primary screen (AID 1185). The settings on record: Hoxa13:DNA binding, 15 min, higher = more signal, called active from +8 up or from −8 down. (In general: In fluorescence polarisation assays a small probe gives low polarisation when free and higher when bound to something large.)

Assay [14] can be described thus: blockers of DNA damage checkpoint Chk1 activation – imaging, HeLa, hydroxyurea, phospho-Chk1 antibody, percent positive cells, primary screen (AID 1186). The settings on record: hydroxyurea-induced phospho-Chk1 immunofluorescence imaging, higher = more signal.
Assay [15] can be described thus: blockers of DNA damage checkpoint Chk1 activation – imaging, HeLa, hydroxyurea, phospho-Chk1 nuclear intensity, primary screen (AID 1187). To be noted: hydroxyurea-induced phospho-Chk1 immunofluorescence imaging, higher = more signal.

Active and inactive are the calls of the source. Unless noted, how the calls were made is not given here.

Sequence of Dihydroorotate dehydrogenase (quinone), mitochondrial (Plasmodium falciparum (isolate 3D7)) (Q08210 whole entry, looked up): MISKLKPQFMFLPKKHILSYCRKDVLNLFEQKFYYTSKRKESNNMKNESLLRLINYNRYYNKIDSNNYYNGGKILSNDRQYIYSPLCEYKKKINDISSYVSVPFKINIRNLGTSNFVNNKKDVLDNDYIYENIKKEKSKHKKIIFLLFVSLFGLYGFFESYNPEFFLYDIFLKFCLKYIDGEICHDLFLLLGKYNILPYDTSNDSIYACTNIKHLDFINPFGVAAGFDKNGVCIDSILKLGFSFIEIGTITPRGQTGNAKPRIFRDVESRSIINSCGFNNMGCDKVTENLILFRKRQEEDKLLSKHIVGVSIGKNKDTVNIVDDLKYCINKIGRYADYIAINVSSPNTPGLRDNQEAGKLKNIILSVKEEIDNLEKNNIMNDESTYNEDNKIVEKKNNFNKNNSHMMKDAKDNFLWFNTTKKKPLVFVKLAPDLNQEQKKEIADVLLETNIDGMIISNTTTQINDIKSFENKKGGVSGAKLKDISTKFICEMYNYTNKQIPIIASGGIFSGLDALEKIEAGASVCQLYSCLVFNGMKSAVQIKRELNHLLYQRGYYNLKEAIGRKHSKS
Sequence of E3 ubiquitin-protein ligase XIAP (Homo sapiens) (P98170 whole entry, looked up, the tested form may be a part): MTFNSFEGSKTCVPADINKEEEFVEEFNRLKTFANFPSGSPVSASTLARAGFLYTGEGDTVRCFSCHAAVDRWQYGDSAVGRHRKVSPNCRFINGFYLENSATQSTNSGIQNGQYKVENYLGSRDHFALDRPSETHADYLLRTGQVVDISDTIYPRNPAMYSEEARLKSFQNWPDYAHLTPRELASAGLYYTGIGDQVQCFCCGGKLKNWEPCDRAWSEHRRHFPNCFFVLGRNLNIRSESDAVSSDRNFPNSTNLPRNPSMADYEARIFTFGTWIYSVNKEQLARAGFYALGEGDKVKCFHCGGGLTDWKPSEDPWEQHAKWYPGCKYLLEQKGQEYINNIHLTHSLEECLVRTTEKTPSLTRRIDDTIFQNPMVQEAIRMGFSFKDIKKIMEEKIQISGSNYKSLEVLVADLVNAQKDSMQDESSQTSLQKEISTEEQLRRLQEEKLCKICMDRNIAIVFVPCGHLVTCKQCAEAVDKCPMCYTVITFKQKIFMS
Sequence of Homeobox protein Hox-A13 (Mus musculus) (Q62424 whole entry, looked up): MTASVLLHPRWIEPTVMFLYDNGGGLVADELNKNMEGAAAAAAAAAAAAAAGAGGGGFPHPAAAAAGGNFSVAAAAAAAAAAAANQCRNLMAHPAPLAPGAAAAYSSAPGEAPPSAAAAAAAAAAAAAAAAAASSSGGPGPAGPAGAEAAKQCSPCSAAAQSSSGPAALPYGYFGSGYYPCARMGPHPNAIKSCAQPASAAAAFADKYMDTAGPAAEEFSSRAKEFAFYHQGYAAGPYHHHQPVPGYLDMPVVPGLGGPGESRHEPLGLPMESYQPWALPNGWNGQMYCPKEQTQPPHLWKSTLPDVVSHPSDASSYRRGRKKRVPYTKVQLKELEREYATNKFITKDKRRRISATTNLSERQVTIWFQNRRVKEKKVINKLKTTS

`COCCOC(=O)N1C(=O)[C@@]2(c3cc(C#CCCO)ccc31)[C@H](C(=O)Nc1nc3ccccc3s1)[C@H]1C(=O)O[C@H](c3ccccc3)[C@H](c3ccccc3)N1[C@@H]2c1ccc(O)cc1`: the z-score in assay [1] was -0.0461; in [2], 1.26 (inactive); in assay [3] it was -0.159 (inactive); in assay [5], 0.325 (inactive); in assay [6], 1.52 (inactive); in assay [7], -0.356 (inactive). Besides, the z-score was -1.07 (inactive) in assay [8]; -0.358 in assay [9]; -1.45 in assay [12]; -3.01 (inactive) in assay [13]; -0.225 (inactive) in assay [14]; -0.445 (inactive) in assay [15]. Moreover, the composite z-score was 1.35 (inactive) in [4], -0.105 in assay [10], 3.02 (inactive) in assay [11] and 0.765 in the assay with XIP peptide (Xip251-270).

For the compound `CCOc1cc(C(O)C2C=CC3C(=O)NC(=O)C3N2Nc2ccc(Cl)cc2Cl)ccc1O` (stereo not given), the z-score in [1] is -1.37; in [2] it was 0.203 (inactive); in [3] it was -2.35 (inactive); in assay [5], 1.4 (inactive); in [6] it was 0.358 (inactive); in assay [7], -0.748 (inactive). Moreover, the z-score in [8] was -0.75 (inactive); in [9], -1.68; in assay [12] it was 0.0361; in assay [13], -2.05 (inactive); in [14], 0.394 (inactive); in [15], 0.627 (inactive). Besides, the composite z-score in assay [4] was 0.0681 (inactive); in assay [10], 0.659; in [11] it was -0.736 (inactive); in the assay on XIP peptide (Xip251-270) it was 0.966.

Regarding `[N-]=[N+]=Nc1ccccc1C[C@]1(C(=O)O)COC(c2ccc(OCCCO)cc2)=N1`, the z-score in [1] was -0.365; in [2], -0.231 (inactive); in assay [3] it was 0.037 (inactive); in [5], 0.0254 (inactive); in assay [6] it was 0.212 (inactive); in assay [7] it was 0.438 (inactive). Moreover, the z-score in assay [8] was -0.8 (inactive); in assay [9], 0.404; in assay [12], -1.54; in assay [13], -4.69 (inactive); in [14], 0.0118 (inactive); in [15], 0.0756 (inactive). Further, the composite z-score is 1.04 (inactive) in assay [4], 0.245 in assay [10], 1.09 (inactive) in [11] and 0.907 in the assay with XIP peptide (Xip251-270).

`COc1cc2c(cc1O)C=[N+](Cc1sc3ccccc3c1Cl)CC2`: the z-score in assay [1] is 0.19; in assay [2], -1.04 (inactive); in assay [3] it was -1.01 (inactive); in assay [5], 0.034 (inactive); in assay [6], -0.319 (inactive); in assay [7] it was 0.81 (inactive). In addition, the z-score is 0.128 (inactive) in [8]; -0.496 in assay [9]; -1.84 in assay [12]; -5.22 (inactive) in assay [13]; 0.399 (inactive) in assay [14]; 0.9 (inactive) in assay [15]. Besides, the composite z-score was -1.18 (inactive) in [4], 0.158 in assay [10], 0.669 (inactive) in [11] and 0.133 with XIP peptide (Xip251-270).

Turning to `CCCCC(CC)C(O)C1C=CC2C(=O)N(C)C(=O)C2N1Nc1ccccc1` (stereo not given), the z-score in [1] is -0.339; in assay [2], -0.027 (inactive); in assay [3] it was -0.916 (inactive); in assay [5] it was 0.723 (inactive); in [6] it was 0.468 (inactive); in assay [7], -0.861 (inactive). In addition, the z-score in [8] was -0.389 (inactive); in assay [9], -0.97; in assay [12] it was 0.537; in assay [13], -4.08 (inactive); in assay [14] it was 0.168 (inactive); in [15], -0.174 (inactive). For the same compound, the composite z-score in assay [4] is -0.206 (inactive); in assay [10], 0.0297; in [11], -0.12 (inactive); with XIP peptide (Xip251-270), 0.298.
